From PubChem
DT40 TDP1 no CPT – qHTS for Inhibitors of human tyrosyl-DNA phosphodiesterase 1 (TDP1): qHTS in cells in absence of CPT. AID 686978, 2013. 15% of 420,000 active. Potency, µM (highest dose often 46.2 µM), for inactives: at the top dose activity change, negative = growth inhibition, hits mostly inhibitors. DT40 Tdp1-/- hTDP1 cells, no CPT, ATP luminescence, 48 h; note: potency is the fitted concentration of half-maximal effect; nearly all actives have a fitted effect of over 55% in size
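DT40 Tdp1-/-;hTDP1 cells, no CPT (DMSO vehicle only), 400 cells/well; compounds pin-transferred; ≥48 hr, 37 °C; CellTiter-Glo 30 min RT dark, luminescence read.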
IL1B secr inh – inhibitors of inflammasome signaling (IL-1 beta secretion) | activity change, % at 57.5 µM | THP-1 LPS/ATP IL-1B secretion, AlphaLISA, 16 h; hits give low values | AID 743279 | 4.7% of 360,000 active; in the data active = activity change below about -50%; inconclusive = mostly about -30% to -49%
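Secreted IL-1B measured by AlphaLISA bead assay after 16 h compound exposure of THP-1 cells; compounds (final up to 57.5 uM) added 1 h before LPS (250 ng/mL) and ATP (1.25 mM) stimulation; lower signal means less secretion.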
RORg inh – blocks mouse ROR gamma transcriptional activity; Drosophila S2 Gal4-RORgamma UAS-luciferase reporter, 20 h; Potency, µM (series often up to 53.6 µM), for the others: at the highest dose activity change, negative = inhibition, actives largely listed as inhibitors; 5.4% of 310,000 active; note: potency is the fitted concentration of half-maximal effect; nearly all actives have a fitted effect of over 60% in size
Target sequence (P51450 whole entry, looked up, the tested form may be a part): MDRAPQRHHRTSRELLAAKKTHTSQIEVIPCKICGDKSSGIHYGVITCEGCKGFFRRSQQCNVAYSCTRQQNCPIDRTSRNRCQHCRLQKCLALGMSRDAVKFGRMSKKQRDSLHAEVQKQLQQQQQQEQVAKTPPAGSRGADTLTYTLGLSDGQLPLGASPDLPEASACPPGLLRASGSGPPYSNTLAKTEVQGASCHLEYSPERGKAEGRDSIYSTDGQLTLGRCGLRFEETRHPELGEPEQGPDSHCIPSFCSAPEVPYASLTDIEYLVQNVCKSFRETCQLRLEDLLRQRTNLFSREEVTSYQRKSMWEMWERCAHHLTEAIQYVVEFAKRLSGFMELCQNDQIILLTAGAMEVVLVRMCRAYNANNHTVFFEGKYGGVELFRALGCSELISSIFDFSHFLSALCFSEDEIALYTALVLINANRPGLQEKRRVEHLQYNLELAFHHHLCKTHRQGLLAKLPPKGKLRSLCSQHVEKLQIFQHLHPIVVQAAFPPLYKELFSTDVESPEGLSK
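Luminescence from a UAS-regulated Photinus luciferase reporter in stably transfected Drosophila Schneider cells is measured; decreased signal marks ROR gamma inhibition. Fusion expression is induced by 700 uM copper sulfate for 20 hr.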
TDP1 cell CPT – DT40-hTDP1 cell growth loss with CPT; chicken DT40 Tdp1-/-;hTDP1 cells + 20 nM CPT, ATP luminescence, 48 h; 12% of 420,000 active; Potency, µM (highest dose often 46.2 µM), for inactives: at the highest dose activity change, negative = growth inhibition, actives largely listed as inhibitors; note: potency is the fitted concentration of half-maximal effect; nearly all actives have a fitted effect of over 55% in size
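Cell growth measured by CellTiter-Glo luminescence after a minimum 48 h, 37 C compound exposure with 20 nM CPT in Tdp1-knockout DT40 cells stably expressing hTDP1, seeded 400/well; qHTS titration format.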
Gal4-VP16 FLuc – counter-screen for ROR gamma inhibitors: Gal4-VP16 reporter | Drosophila S2 Gal4-VP16 UAS-luciferase, luminescence, 20 h | Potency, µM (series often up to 53.6 µM), without a hit: at the top dose activity, negative = inhibition, most hits filed as inhibitors | 3.5% of 310,000 active;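 note: Gal4-VP16 expression switched on by copper sulfate through the metallothionein promoter; potency is the fitted concentration of half-maximal effect; nearly all actives have a fitted effect of over 50% in size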
LDHA inh – inhibitors of human lactate dehydrogenase A; P00338; purified LDHA, NADH/diaphorase-resazurin fluorescence; hits give low values; activity change, % (values are at about 110 or 230 µM); 0.15% of 480,000 active; in the data active = activity change below about -30%; inconclusive = mostly about -25% to -30%;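 note: plate controls were DMSO wells for no effect and wells without enzyme for full effect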
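Remaining NADH was detected by diaphorase (0.133 mg/mL) converting 37 µM resazurin to fluorescent resorufin, read at 0 and 20 minutes. The preceding 5-minute room-temperature reaction used 2 nM LDHA, 0.2 mM sodium pyruvate and 0.06 mM NADH at pH 7.4.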
* = called active by the depositor; ? = inconclusive; · = not tested or not shown. An excerpt weighted towards active compounds, which were near 18% of everything screened. Unless noted, calls come from the whole dose curve; as a rule, active = well fitted curve in the direction sought with a large enough effect; inconclusive = small, poorly fitted or top-dose-only effect, or another doubt; inactive = no such curve, though single readings can be large; an effect the other way counts as inactive or inconclusive. Unless noted, % is set by controls: 0 for no effect and ±100 for the full control effect.

SMILES	DT40 TDP1 no CPT	IL1B secr inh	RORg inh	TDP1 cell CPT	Gal4-VP16 FLuc	LDHA inh
COc1cccc(N/C(SCc2cccc([N+](=O)[O-])c2)=C(/C#N)C(=O)NCc2cccs2)c1	16.4µM*	-55.3*	3.0%	?	1.6%	2.8
CC(NC(=O)/C=C/c1cccs1)C12CC3CC(CC(C3)C1)C2 (stereo unspecified)	·	·	·	·	·	0.9
COCCNC(=O)c1cc(-c2ccc(OC)cc2)nc2ccccc12	·	·	·	·	·	1.0
CCCCN(CC)CCNC(=O)c1cc2c(C)nc3ccccc3c2o1	23.1µM*	-21.7	15.9%	16.4µM*	-12.9%	0.4
O=C(NNC(=O)C1CC1c1ccccc1)c1ccccc1F (stereo unspecified)	16.6%	6.6	-2.3%	1.1%	20.1%	-1.3
Cc1nn2c(N)c(-c3ccccc3)cnc2c1-c1ccc(Cl)cc1	?	-68.8*	-25.2%	16.4µM*	?	5.1
O=C(c1ccc(Br)cc1)C(CN1CCOCC1)c1ccccc1 (stereo unspecified)	2.06µM*	-98.1*	15.8µM*	1.3µM*	20µM*	-6.9
CC[C@H](C)Cc1cn([C@@H](CCCCN)C(=O)NCCCCCCCCCCC(=O)N2CCNCC2)nn1	-29.7%	5.8	·	-5.2%	·	-16.7
CC1=C(c2ccc(C(C)C)cc2)S(=O)(=O)N=C1N1CCC(C(=O)NCCc2ccco2)CC1	?	·	·	23.1µM*	·	-8.8
S=C(N/N=C/c1ccc2ncccc2c1)Nc1ccccc1	20.6µM*	-11.3	1.26µM*	23.1µM*	?	-5.5
CN(C)C(CNC(=S)NC(C)(C)CC(C)(C)C)c1ccccc1 (stereo unspecified)	·	·	·	·	·	-1.1
CNC(=O)c1ccccc1NCC(=O)Nc1sc2c(c1C#N)CCCCC2	·	·	·	·	·	0.3
CC(C)(C)c1nc(CN2CCC(c3nc4ccccc4s3)CC2)no1	·	·	·	·	·	1.6
CCNS(=O)(=O)c1ccc2c3c(cccc13)C(=O)N2	-23.0%	0.0	-14.3%	-14.7%	-4.7%	-2.5
COc1cc2nc(N3CCCN(C)CC3)nc(NC3CCN(C)C3)c2cc1OC (stereo unspecified)	17.8µM*	·	·	12.6µM*	·	0.3
O=C(CN1C2CCCC1CC(NC(=O)C1CCCCC1)C2)Nc1ccccc1C(F)(F)F (stereo unspecified)	14.6µM*	?	?	23.1µM*	?	-4.4
Cc1nc2ccc(Cl)cc2cc1C(=O)NCc1ccc(C(N)=O)cc1	·	·	·	·	·	4.5
COc1cc(Br)cc2cc(-c3nc(-c4ccccc4C)no3)c(=O)oc12	·	·	·	·	·	16.0
COc1ccc(-c2nc(CCNC(=O)c3cc(OC)c(OC)c(OC)c3)cs2)cc1	13µM*	·	·	13µM*	·	0.9
COc1ccc(N(C)S(=O)(=O)c2ccc3c(c2)CCN3C(=O)C2CC2)c(OC)c1	18.4µM*	5.8	40.4%	16.4µM*	-6.2%	-2.5
CCCc1ccc2oc(C(=O)N3CCC[C@H]3CO)c(C)c2c1	?	-9.2	?	-26.9%	4.5%	-3.1
O=C(O)Cn1cc(C(C(=O)O)N2CCN(Cc3ccccc3)CC2)c2ccccc21 (stereo unspecified)	·	·	·	·	·	-9.3
O=C(NCc1ccc2c(c1)OCO2)C1CCCN(S(=O)(=O)c2cccc3cccnc23)C1 (stereo unspecified)	16.4µM*	-26.6	30.2%	?	-8.0%	1.0
Cn1nc(CC(=O)NC2CCCCCCCCCCC2)c2ccccc2c1=O	18.4µM*	18.2	11.0%	18.4µM*	-7.6%	0.4
CN(CC(=O)Nc1c(Cl)cccc1Cl)C(=O)C1CCN(C(=O)c2ccc(Cl)cc2)CC1	·	·	·	·	·	4.0
Cc1ccc(N=C2C(=O)Nc3ccccc32)c(C)c1	-4.1%	-7.3	2.1%	3.6%	0.0%	11.7
CC(C)(C)c1cc(C(=O)Nc2cccc(C(=O)O)c2)cc(C(C)(C)C)c1	·	·	·	·	·	3.8
Cc1ccc(NC(=O)NC(=O)C(C)Cl)c(C)c1 (stereo unspecified)	·	·	·	·	·	-1.1
